From publication PMC4336329 (PLoS ONE, 2015)
Out of some 310,000 compounds screened, about 14,000 (4.5%) showed an effect of 50% or more. Effects have a minus sign here. The full list was thinned out, with strong results kept by preference.
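Note: peak tail current of the secondary pulse compared with the same well before compound.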

What follows are compounds tested against human ether-à-go-go-related gene (hERG) potassium channel (human, UniProt Q12809) (assay: primary screen, population patch clamp on CHO cells stably expressing hERG; higher = less effect of the substance).
Sequence of human ether-à-go-go-related gene (hERG) potassium channel (Q12809 whole entry, looked up): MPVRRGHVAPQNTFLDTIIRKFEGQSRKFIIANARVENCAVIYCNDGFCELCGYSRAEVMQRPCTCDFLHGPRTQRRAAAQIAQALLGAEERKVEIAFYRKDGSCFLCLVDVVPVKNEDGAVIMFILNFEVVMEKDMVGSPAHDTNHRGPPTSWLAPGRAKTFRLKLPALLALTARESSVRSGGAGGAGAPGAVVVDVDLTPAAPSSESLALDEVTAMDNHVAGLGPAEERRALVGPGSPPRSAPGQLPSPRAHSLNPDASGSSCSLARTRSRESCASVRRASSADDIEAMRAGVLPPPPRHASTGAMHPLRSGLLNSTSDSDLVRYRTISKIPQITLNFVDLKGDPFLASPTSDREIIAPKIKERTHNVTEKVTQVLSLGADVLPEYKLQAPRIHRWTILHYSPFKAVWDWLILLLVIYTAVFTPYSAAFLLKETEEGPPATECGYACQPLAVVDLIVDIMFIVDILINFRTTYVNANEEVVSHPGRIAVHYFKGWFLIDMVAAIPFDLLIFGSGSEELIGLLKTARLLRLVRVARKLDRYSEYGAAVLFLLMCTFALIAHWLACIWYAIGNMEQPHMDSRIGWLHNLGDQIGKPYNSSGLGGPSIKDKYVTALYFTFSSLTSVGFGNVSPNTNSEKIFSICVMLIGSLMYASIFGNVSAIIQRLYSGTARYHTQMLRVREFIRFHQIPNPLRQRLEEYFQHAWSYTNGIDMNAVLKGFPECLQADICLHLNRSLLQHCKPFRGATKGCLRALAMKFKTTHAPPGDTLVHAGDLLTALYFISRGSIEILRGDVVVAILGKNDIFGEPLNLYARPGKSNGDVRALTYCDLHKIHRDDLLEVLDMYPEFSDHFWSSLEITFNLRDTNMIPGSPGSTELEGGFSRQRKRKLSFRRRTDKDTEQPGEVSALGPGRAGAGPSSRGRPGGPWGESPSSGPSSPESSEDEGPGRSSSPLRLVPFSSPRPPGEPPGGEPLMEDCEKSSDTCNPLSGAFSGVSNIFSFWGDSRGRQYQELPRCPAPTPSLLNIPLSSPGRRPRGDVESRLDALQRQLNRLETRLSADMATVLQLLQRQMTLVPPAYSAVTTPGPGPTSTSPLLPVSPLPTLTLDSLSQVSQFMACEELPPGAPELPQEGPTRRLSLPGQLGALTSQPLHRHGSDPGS
In the case of O=c1[nH]nc(-c2ccc(F)cc2)cc1Cc1ccccc1, the “hERG current change (%, negative = inhibition) at 10uM” value is reported as 3.89%.
With CN(C(=O)c1ccc(OC2CCN(CCc3ccccc3)CC2)cc1)C1CCCCC1 the “hERG current change (%, negative = inhibition) at 10uM” value was -63.5%.
In the case of CCC(C)(C)n1nnnc1CN1CCC(c2nc3ccc(C)cc3[nH]2)CC1, the “hERG current change (%, negative = inhibition) at 10uM” value is reported as -48.3%.
In the case of CCOC(=O)C1CCN(S(=O)(=O)c2cccc(-c3csc(C)n3)c2)CC1, the “hERG current change (%, negative = inhibition) at 10uM” value is reported as -53.5%.
In the case of COc1cccc(CNC(=O)COC(=O)c2cc([N+](=O)[O-])ccc2N2CCCC2)c1, the “hERG current change (%, negative = inhibition) at 10uM” value is reported as -56.9%.
In the case of O=C(NCCN1CCOCC1)C(=O)NCc1ccco1, the “hERG current change (%, negative = inhibition) at 10uM” value is reported as 19.5%.
With COC(=O)C1CC(O)CN1C(=O)c1ccco1 (stereo not shown) the “hERG current change (%, negative = inhibition) at 10uM” value was 10.6%.
CC(=O)NCCC(=O)Nc1nc(-c2ccccc2Cl)cs1 was tested, and the “hERG current change (%, negative = inhibition) at 10uM” value was -9.76%.
O=C(COc1ncnc2ccccc12)Nc1ccc(Cl)c([N+](=O)[O-])c1 was tested, and the “hERG current change (%, negative = inhibition) at 10uM” value was -7.85%.
In the case of CCN(CCCNC(=O)c1nn(C)c2c1CS(=O)(=O)c1ccccc1-2)Cc1ccccc1, the “hERG current change (%, negative = inhibition) at 10uM” value is reported as -60.3%.
With Cc1ccccc1CN1CCC(N2CCC(C(=O)NCC3CCCO3)CC2)CC1 (stereo not shown) the “hERG current change (%, negative = inhibition) at 10uM” value was -1.07%.
In the case of CCN(CC)S(=O)(=O)c1ccc(OC)c(NC(=O)CSc2ccccc2)c1, the “hERG current change (%, negative = inhibition) at 10uM” value is reported as -72.9%.
In the case of O=C(CN1CCN(Cc2ccc(Cl)cc2)C1=O)NCCN1CCCC1, the “hERG current change (%, negative = inhibition) at 10uM” value is reported as 1.66%.
With CCCS(=O)(=O)N1CCCC(C(=O)N2CCC3(CC2)OCCO3)C1 (stereo not shown) the “hERG current change (%, negative = inhibition) at 10uM” value was 15.7%.
In the case of Cc1ccc(NC(=O)Cn2nc(C(=O)Nc3ccc(C)cc3)ccc2=O)cc1, the “hERG current change (%, negative = inhibition) at 10uM” value is reported as 10.8%.
CN1CCN(S(=O)(=O)c2ccc(N(C)Cc3ccc(C(F)(F)F)cc3)c([N+](=O)[O-])c2)CC1 was tested, and the “hERG current change (%, negative = inhibition) at 10uM” value was -5.45%.
O=C(NCc1ccc(F)cc1)C(=O)NCC1OCCN1C(=O)c1ccc(Cl)cc1 (stereo not shown) was tested, and the “hERG current change (%, negative = inhibition) at 10uM” value was -43.2%.
In the case of N/C(=N\OC(=O)c1ccc([N+](=O)[O-])cc1)c1cccnc1, the “hERG current change (%, negative = inhibition) at 10uM” value is reported as -10.7%.
In the case of COc1ccc(C(=O)C2CCCN(C/C=C/c3ccccc3OC)C2)c(OC)c1 (stereo not shown), the “hERG current change (%, negative = inhibition) at 10uM” value is reported as -77.5%.
O=C(Nc1cccc(-n2cccn2)c1)C1CCCN(Cc2cccc(F)c2F)C1 (stereo not shown) was tested, and the “hERG current change (%, negative = inhibition) at 10uM” value was -17.8%.
With Cc1ccc(S(=O)(=O)N2CCCCC2)cc1C(=O)NCCc1ccccc1 the “hERG current change (%, negative = inhibition) at 10uM” value was 11.2%.
In the case of N/C(=N\OC(=O)C12CC3CC(CC(C3)C1)C2)c1ccccc1, the “hERG current change (%, negative = inhibition) at 10uM” value is reported as -11.1%.
For NNC(=O)CN1C(=O)CN=C(c2ccccc2)c2cc(Br)ccc21, the “hERG current change (%, negative = inhibition) at 10uM” value was -5.51%.
With O=C(c1ccccc1)c1cc([N+](=O)[O-])ccc1N1CCOCC1 the “hERG current change (%, negative = inhibition) at 10uM” value was -30.7%.
With O=[N+]([O-])c1ccc2sc(SCc3nc4ccccn4c3Br)nc2c1 the “hERG current change (%, negative = inhibition) at 10uM” value was 20.2%.
In the case of CCN(CC)c1ccc(S(=O)(=O)N2CCOCC2)cc1NC(=O)COC(=O)COc1ccccc1C, the “hERG current change (%, negative = inhibition) at 10uM” value is reported as 12.7%.
For O=C(CSc1ccc(-c2ccc(Br)cc2)nn1)N1CCOCC1, the “hERG current change (%, negative = inhibition) at 10uM” value was -18.7%.
For CCc1ccccc1NC(=O)COc1ccc2c(=O)c(Oc3cc(C)ccc3C)coc2c1, the “hERG current change (%, negative = inhibition) at 10uM” value was 10.5%.
With CCCCN(C)CCN1C(=O)C2C(C(=O)Nc3ccc(C)cc3)C3C=CC2(O3)C1C(=O)NC1CCCCC1 (stereo not shown) the “hERG current change (%, negative = inhibition) at 10uM” value was -26.1%.
COc1ccc(Cc2noc(CN3CCN(Cc4csc(C)n4)CC3)n2)cc1OC was tested, and the “hERG current change (%, negative = inhibition) at 10uM” value was 18.2%.
With Cc1ccc(NC(=O)c2ccc3c(=O)n4c(nc3c2)CCCCC4)nc1 the “hERG current change (%, negative = inhibition) at 10uM” value was -60.4%.
In the case of O=C(Nc1cccnc1)c1cccc(S(=O)(=O)N2CCc3ccccc32)c1, the “hERG current change (%, negative = inhibition) at 10uM” value is reported as 11%.
For Cc1nc(Nc2cccc(O)c2)c2c3c(sc2n1)CCC3, the “hERG current change (%, negative = inhibition) at 10uM” value was -1.85%.
In the case of COc1ccc(/C=N/n2cnc3c([nH]c4ccc(C)cc43)c2=O)cc1CN1CCCC1, the “hERG current change (%, negative = inhibition) at 10uM” value is reported as -63.2%.
For COC(=O)c1ccsc1NC(=O)CS(=O)(=O)c1ccccc1, the “hERG current change (%, negative = inhibition) at 10uM” value was -10.1%.
With CCOC(=O)c1c(C)cc(C)n2c1nc1ccccc12 the “hERG current change (%, negative = inhibition) at 10uM” value was -38.8%.
For C=CCN1CCN(C(=O)CCc2ccccc2)CC1, the “hERG current change (%, negative = inhibition) at 10uM” value was 13.8%.
For CN1CCN(C(=O)/C(=C/c2cccs2)NC(=O)c2ccco2)CC1, the “hERG current change (%, negative = inhibition) at 10uM” value was -70.5%.
In the case of Cn1ncc2c(Nc3cccc(C(=O)O)c3)ncnc21, the “hERG current change (%, negative = inhibition) at 10uM” value is reported as 6.66%.
For c1ccc(OCc2noc(CN3CC[C@@H]4CCCC[C@H]4C3)n2)cc1, the “hERG current change (%, negative = inhibition) at 10uM” value was 0.704%.
For CCCCn1c(=O)[nH]c(=O)c2c1nc(-c1ccc(OCC)cc1)n2CC, the “hERG current change (%, negative = inhibition) at 10uM” value was 1.27%.
With Cc1noc(C)c1COc1ccc(C(=O)N2CCN(c3ccccn3)CC2)cc1 the “hERG current change (%, negative = inhibition) at 10uM” value was -31.8%.
With CC(=O)c1c(O)cc(=O)oc1-c1ccc(C)cc1 the “hERG current change (%, negative = inhibition) at 10uM” value was 16.7%.
With Cc1ccc(/C=N/NC(=O)Cn2cnc3ccccc32)cc1 the “hERG current change (%, negative = inhibition) at 10uM” value was 14.4%.
With CCOC(=O)N1CCN(Cc2nc3ccc([N+](=O)[O-])cc3c(=O)n2-c2ccccc2F)CC1 the “hERG current change (%, negative = inhibition) at 10uM” value was -69.9%.
In the case of COc1ccccc1Nc1nc(N)nc(CSC(=S)N2CCCCC2C)n1 (stereo not shown), the “hERG current change (%, negative = inhibition) at 10uM” value is reported as -5.64%.
With CCN(CC)S(=O)(=O)c1ccc(N2CCOCC2)c(NC(=O)COc2ccccc2C#N)c1 the “hERG current change (%, negative = inhibition) at 10uM” value was -3.3%.
CN(C)c1ccc(C(=S)Nc2ccccc2)cc1 was tested, and the “hERG current change (%, negative = inhibition) at 10uM” value was 12.5%.
COc1ccccc1CNc1ncnc2cc(OC)c(OC)cc12 was tested, and the “hERG current change (%, negative = inhibition) at 10uM” value was -32%.
With Cc1ccc(SCc2ccc(C(=O)N3CCCCC3)cc2)cc1 the “hERG current change (%, negative = inhibition) at 10uM” value was 1.58%.
In the case of O=C(c1ccc2nc(-c3ccco3)c(-c3ccco3)nc2c1)N1CCN(c2ncccn2)CC1, the “hERG current change (%, negative = inhibition) at 10uM” value is reported as -67.8%.
With CN(c1cccc(NC(=O)CCSc2ccccc2)c1)S(C)(=O)=O the “hERG current change (%, negative = inhibition) at 10uM” value was -28.8%.
For CCn1c(=O)cc(SCC(=O)NCCCN2CCC(C)CC2)c2ccccc21, the “hERG current change (%, negative = inhibition) at 10uM” value was -13%.
For CCCOc1ccc(NC2=CC(=O)CC(C)(C)C2)cc1, the “hERG current change (%, negative = inhibition) at 10uM” value was 1.89%.
With Fc1ccc(N/N=C/c2ccncc2)c(F)c1 the “hERG current change (%, negative = inhibition) at 10uM” value was -9.23%.
COCCn1c(SCC(=O)N2CCOCC2)nnc1-c1ccncc1 was tested, and the “hERG current change (%, negative = inhibition) at 10uM” value was -7.01%.
COC(=O)C1=C(C(=O)OC)C(c2ccccc2O)c2sc(=O)[nH]c2S1 (stereo not shown) was tested, and the “hERG current change (%, negative = inhibition) at 10uM” value was -55.9%.
In the case of COc1ccc(S(N)(=O)=O)cc1C(=O)NCCCN1CCN(c2ccccc2OC)CC1.CS(=O)(=O)O, the “hERG current change (%, negative = inhibition) at 10uM” value is reported as 2.27%.
